Experimental data published in PubChem BioAssay (NCATS).
Inconclusive results are not listed. Entries that show only a call come without a potency. The source made the active and inactive calls. Unless noted, calls come from the whole dose curve; as a rule, active = well fitted curve in the direction sought with a large enough effect; inconclusive = small, poorly fitted or top-dose-only effect, or another doubt; inactive = no such curve, though single readings can be large; an effect the other way counts as inactive or inconclusive.

Experiments:
[1] = qHTS assay for measurement of the activity of small molecule inhibitors on Zika virus induced Caspase-3 activity in human iPSC derived neural progenitor cells (hNPCs) (AID 1224857); note: nearly all actives have a fitted effect of over 65% in size
How it was run: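 Values are percent inhibition of virus-induced caspase-3/7 signal, scaled between uninfected cells and ZIKV-infected cells. Infection used 2 FFU/cell for 6 h after 1 h compound exposure.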

[2] = qHTS assay for measurement of the activity of small molecule inhibitors on Zika virus induced Caspase-3 activity in human astrocytoma cells (AID 1224859)
How it was run: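 Compound added 1 h pre-infection; ZIKV 2 FFU/cell on SNB-19 cells, 6 h, 37 C/5% CO2. Caspase-Glo 3/7 luminescence; values as % inhibition of ZIKV-induced caspase activity.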

[3] = qHTS assay to identify small molecule inhibitors of chordoma cells - UCH-2 (AID 1259356)
[4] = P-glycoprotein substrates identified in KB-8-5-11 adenocarcinoma cell line, qHTS therapeutic library screen (AID 1346987); note: nearly all actives have a fitted effect of over 65% in size; note: potency is the fitted concentration of half-maximal effect
How it was run: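 Luminescence from CellTiter-Glo, read 5 min after addition, quantified survival of KB-8-5-11 (P-gp-overexpressing) cells exposed to compounds for 72 h. AC50 was derived from concentration-response curves.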

[5] = NS1 protein of Zika virus - qHTS assay to identify small molecule inhibitors in human HEK 293 cells (AID 1347053); note: nearly all actives have a fitted effect of over 55% in size
How it was run: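 TR-FRET signal from two anti-ZIKV NS1 antibodies quantified NS1 in HEK 293 cells 24 h after MR766 infection at MOI = 0.5; compounds were added 1 h before virus. Uninfected cells and infected cells defined the NS1 normalization range.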

[6] = qHTS profiling of the MIPE4 collection as inhibitors of Plasmodium falciparum (3D7) proliferation (AID 743344; call rule not given here); conditions: P. falciparum 3D7 in erythrocytes, SYBR Green DNA fluorescence, 72 h; at 28.5 µM (top of the series) unless noted
How it was run: (§1)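 Parasite DNA was quantified by SYBR Green I fluorescence (ex 485, em 535 nm) after overnight lysis in saponin/Triton buffer at room temperature. Cultures at 0.3% parasitemia and 2.5% hematocrit were first exposed to compound for 72 h at 37 C; signals were normalised to artemisinin (0.29 uM) and vehicle wells.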

[7] = qHTS profiling of the MIPE4 collection as inhibitors of Plasmodium falciparum (DD2) proliferation (AID 743345; call rule not given here); conditions: P. falciparum Dd2 in erythrocytes, SYBR Green DNA, 72 h; at 28.5 µM (top of the series) unless noted
How it was run: as §1

[8] = qHTS profiling of the MIPE4 collection as inhibitors of Plasmodium falciparum (DD2) proliferation (Rep 2) (AID 743346; call rule not given here); conditions: P. falciparum Dd2 in erythrocytes, SYBR Green DNA, 72 h; at 28.5 µM (top of the series) unless noted
How it was run: as §1

[9] = qHTS profiling of the MIPE4 collection as inhibitors of Plasmodium falciparum (HB3) proliferation (AID 743347; call rule not given here); conditions: P. falciparum HB3 in erythrocytes, SYBR Green DNA, 72 h; at 28.5 µM (top of the series) unless noted
How it was run: as §1

SMILES: C[C@H](CCC(=O)O)[C@H]1CC[C@H]2[C@@H]3C(=O)C[C@@H]4CC(=O)CC[C@]4(C)[C@H]3CC(=O)[C@]12C
- outcome [1]: inactive
- outcome [2]: inactive
- Potency [3]: inactive
- Potency [4]: inactive
- Potency [5]: inactive

SMILES: NC(=NCCCCCCN=C(N)/N=C(\N)Nc1ccc(Cl)cc1)/N=C(\N)Nc1ccc(Cl)cc1
- outcome [1]: inactive
- outcome [2]: inactive
- Potency [3]: inactive
- Potency [5]: inactive

SMILES: COC(=O)[C@H]1[C@H]2C[C@H]3c4[nH]c5ccccc5c4CCN3C[C@H]2CC[C@@H]1O
- outcome [1]: inactive
- outcome [2]: inactive
- Potency [3]: inactive
- Potency [5]: inactive

SMILES: CC(C)(CO)[C@@H](O)C(=O)NCCCO
- outcome [1]: inactive
- outcome [2]: inactive
- Potency [3]: inactive
- Potency [5]: inactive

SMILES: CC1(C)O[C@@H]2C[C@H]3[C@@H]4C[C@H](F)C5=CC(=O)CC[C@]5(C)[C@H]4[C@@H](O)C[C@]3(C)[C@]2(C(=O)CO)O1
- outcome [1]: inactive
- outcome [2]: inactive
- Potency [3]: inactive
- Potency [4]: inactive
- Potency [5]: inactive

SMILES: CN(C)CC/C=C1\c2ccccc2Sc2ccc(Cl)cc21
- outcome [1]: inactive
- outcome [2]: inactive
- Potency [3]: inactive
- Potency [5]: inactive

SMILES: COc1ccc(CN2CCN(C(c3ccc(F)cc3)c3ccc(F)cc3)CC2)c(OC)c1OC
- parasite growth, % of DMSO control [6]: 4.59%
- parasite growth remaining, % of DMSO control (lower = more inhibition) [7]: 8.3%
- parasite growth, % of control (lower = inhibition) [8]: 26.6%
- growth, % of control [9]: 6.18%
- outcome [1]: inactive
- outcome [2]: inactive
- Potency [3]: inactive
- Potency [4]: 23.1 µM (active)

SMILES: O=c1ccc2ccccc2o1
- outcome [1]: inactive
- outcome [2]: inactive
- Potency [3]: inactive
- Potency [4]: inactive
- Potency [5]: inactive

SMILES: CC(C)(C)NC(=O)[C@@H]1CN(Cc2cccnc2)CCN1C[C@@H](O)C[C@@H](Cc1ccccc1)C(=O)N[C@H]1c2ccccc2C[C@H]1O
- outcome [1]: inactive
- outcome [2]: inactive
- Potency [4]: inactive
- Potency [5]: inactive

SMILES: O=C(O)CNC(=O)c1ccccc1
- outcome [1]: inactive
- outcome [2]: inactive
- Potency [4]: inactive
- Potency [5]: inactive

SMILES: CC1(C)O[C@@H]2[C@@H](CO[C@@]3(COS(N)(=O)=O)OC(C)(C)O[C@@H]23)O1
- outcome [1]: inactive
- outcome [2]: inactive
- Potency [4]: inactive
- Potency [5]: inactive

SMILES: CN1CCC[C@@H]1c1cccnc1
- outcome [1]: inactive
- outcome [2]: inactive
- Potency [4]: inactive
- Potency [5]: inactive

SMILES: OC[C@H]1O[C@@H](n2cnc3c(=S)nc[nH]c32)[C@H](O)[C@@H]1O
- outcome [1]: inactive
- outcome [2]: inactive
- Potency [4]: 1.84 µM (active)

SMILES: O=c1[nH]c(=O)n([C@H]2CCCO2)cc1F
- outcome [1]: inactive
- outcome [2]: inactive
- Potency [4]: inactive
- Potency [5]: inactive
